Results: PubChem BioAssay AID504937 (National Center for Advancing Translational Sciences (NCATS), 2011)
The campaign covered roughly 340,000 compounds. About 20 (0.006%) were called active. What follows is part of a selection rich in actives, with near analogues and random picks from the rest. Values without a mark were called inactive. Calls follow the shape of the dose curve; as a rule, active = well fitted inhibition curve with a large enough effect; inconclusive = small, poorly fitted or top-dose-only effect; inactive = no such curve, though single readings can be large or run the other way.

Target: Sphingomyelin phosphodiesterase (Homo sapiens) (UniProt P17405)
Sequence (P17405 47-631 limits assumed): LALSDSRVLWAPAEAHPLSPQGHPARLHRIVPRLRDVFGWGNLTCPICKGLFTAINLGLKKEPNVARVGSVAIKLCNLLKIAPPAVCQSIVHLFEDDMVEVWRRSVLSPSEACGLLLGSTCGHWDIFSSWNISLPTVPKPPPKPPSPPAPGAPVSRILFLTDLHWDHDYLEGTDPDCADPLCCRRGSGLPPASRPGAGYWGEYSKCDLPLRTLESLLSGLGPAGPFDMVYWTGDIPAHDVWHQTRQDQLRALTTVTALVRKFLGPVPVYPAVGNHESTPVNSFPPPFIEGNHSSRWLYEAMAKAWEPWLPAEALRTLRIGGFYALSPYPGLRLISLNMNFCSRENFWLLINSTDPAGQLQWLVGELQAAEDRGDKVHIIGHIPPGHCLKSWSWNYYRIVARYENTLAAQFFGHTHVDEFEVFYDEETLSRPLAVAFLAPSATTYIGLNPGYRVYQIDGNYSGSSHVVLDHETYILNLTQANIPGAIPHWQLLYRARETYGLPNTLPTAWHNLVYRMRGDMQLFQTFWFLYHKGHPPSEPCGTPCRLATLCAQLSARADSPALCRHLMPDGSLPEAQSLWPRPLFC
Assay: Inhibitors of Secretory Acid Sphingomyelinase (S-ASM): qHTS
Conditions: placental ASM, HMU-PC fluorogenic substrate, 60 min; series mostly up to 57.5 µM; activity change, negative = inhibition: at the top concentration
Description: Atherosclerosis is the underlying process for cardiovascular disease and thus is a major contributor to disease burden in the population. […] Thus, selective small molecule inhibitors of S-ASM should block LDL modification and reduce aortic LDL retention and may serve as new agents for the treatment of atherosclerosis. In a collaboration between National Heart, Lung, and Blood Institute and the NCGC a high-throughput amenable screen was developed to identify potent and selective small molecule inhibitors of S-ASM. This enzymatic, fluorescent screen uses an ASM enzyme preparation derived from human placenta and was tested against the NIH Molecular Libraries Small Molecule Repository (MLSMR). NIH Chemical Genomics Center [NCGC] NIH Molecular Libraries Probe Centers Network [MLPCN] MLPCN Grant: MH093173-01 Assay Submitter (PI): Alan Remaley, National Heart, Lung, and Blood Institute and Wei Zhen, NIH Chemical Genomics Center
Two microliters of ASM enzyme (1:150 dilution from stock) are dispensed in 1536-well plate. 23 nL of compound and control are pinned into assay plate using the Kalypsys pintool. The plates are then incubated for 10 minutes at ambient room temperature. Then, 2 uL of the flurogenic substrate, HMU-PC0, (9 uM final) are added to the plate. An incubation for 60 minutes takes place at 37 masculineC. After that, 4 uL of stop solution is added to raise the pH to 10 to end the kinetic reaction. Plate is read on ViewLux, with detection set at Ex = 386 (10) nm and Em = 447 (10) nm.
Potency is read from the fitted curve at half-maximal effect.

**Q.** For `CSCCC(NC(N)=O)C(=O)N(C)CC(=O)Nc1ccc(C)cc1` (stereo unspecified), which “activity change, negative = inhibition” value is on record?
**A.** Its value is 2.8%.

**Q.** `Cc1cccc(NC(=O)Cn2cc(C(=O)c3ccco3)c3ccccc32)c1` was tested. Which “activity change, negative = inhibition” value did it give?
**A.** Its value is -9.25%.

**Q.** Which “activity change, negative = inhibition” value does the source give for `Cc1ccc(-c2nc(C)sc2CC(=O)OCC(=O)Nc2c(F)cccc2F)cc1` here?
**A.** Its value is 4%.

**Q.** Which “activity change, negative = inhibition” value does the source give for `CSCCC(=O)N1CCCC(CNC(=O)c2ccccc2Cl)C1` (stereo unspecified) here?
**A.** Its value is 7.66%.

**Q.** Which “activity change, negative = inhibition” value does the source give for `CC1C(=O)N2CCCc3cc(S(=O)(=O)NCc4ccc(F)cc4)cc1c32` (stereo unspecified) here?
**A.** The value was 2.3%.

**Q.** `Cc1ccc(N(C(=O)c2snc(C(N)=O)c2N)C(C(=O)NCC2CCCO2)c2c[nH]c3ccccc23)cc1` (stereo unspecified) was tested. Which “activity change, negative = inhibition” value did it give?
**A.** Its value is 107%.

**Q.** `CC[C@@]12C(=O)N(c3ccccc3)C(=O)N1[C@H](c1ccc(Br)cc1)[C@@H]1C(=O)N(C(C)(C)C)C(=O)[C@@H]12` was tested. Which “activity change, negative = inhibition” value did it give?
**A.** The value was -4.51%.

**Q.** How did the “activity change, negative = inhibition” value turn out when `COc1ccc(C(=O)N(C)CC(O)c2ccccc2)cc1OC1CCN(C(C)=O)CC1` (stereo unspecified) was run?
**A.** The value was 5.69%.

**Q.** `COC(=O)c1ccc(CN2CCCC(C(=O)Nc3cccc(-n4cnnn4)c3)C2)cc1` (stereo unspecified) was tested. Which “activity change, negative = inhibition” value did it give?
**A.** The value was 0.0712%.

**Q.** For `Cc1nn(Cc2ccc(C(=O)N3N=C(C(F)F)CC3(O)C(F)F)cc2)c(C)c1[N+](=O)[O-]` (stereo unspecified), which “activity change, negative = inhibition” value is on record?
**A.** Its value is -1.95%.

**Q.** How did the “activity change, negative = inhibition” value turn out when `Cc1cc(OCC(=O)N(C)c2c(N)n(Cc3ccccc3)c(=O)[nH]c2=O)c(C(C)C)cc1Cl` was run?
**A.** The value was 4.87%.

**Q.** Which “activity change, negative = inhibition” value does the source give for `O=C(NCC(=O)N(CC1CCCO1)C(C(=O)NC1CCCCC1)c1ccccc1)c1ccco1` (stereo unspecified) here?
**A.** Its value is -1.66%.

**Q.** For `CCCn1nnc(NC(=O)COc2ccc(CC)cc2)n1`, which “activity change, negative = inhibition” value is on record?
**A.** Its value is 3.31%.

**Q.** Which “activity change, negative = inhibition” value does the source give for `CSc1nnc(-c2ccc(C(F)(F)F)cn2)o1` here?
**A.** Its value is -0.446%.

**Q.** How did the “activity change, negative = inhibition” value turn out when `COc1ccc(C2/C=C\CN(CC(C)C)CC(=O)N2Cc2ccc(F)cc2)cc1` (stereo unspecified) was run?
**A.** The value was -2.65%.

**Q.** `COc1cc(/C=C2\SC(=S)N(Nc3ncc(C(F)(F)F)cc3Cl)C2=O)cc(OC)c1OC` was tested. Which Potency did it give?
**A.** The Potency was 28.2 µM (active).

**Q.** For `COc1ccc(CNC(=O)CN(C(=O)c2csnn2)c2cnc3ccccc3c2)cc1`, which “activity change, negative = inhibition” value is on record?
**A.** Its value is 21.4%.

**Q.** With `COc1cc(/C=C/C(=O)N2c3ccccc3Sc3ccc(C(F)(F)F)cc32)cc(OC)c1OC` as the compound, how does the “activity change, negative = inhibition” value read?
**A.** Its value is -3.99%.

**Q.** `COc1ccc(C(C(=O)NC2CCCCC2)N(C(=O)Cc2c[nH]c3ccccc23)c2ccccc2)cc1OC` (stereo unspecified) was tested. Which “activity change, negative = inhibition” value did it give?
**A.** Its value is -5.66%.

**Q.** Which “activity change, negative = inhibition” value does the source give for `CCOc1ccc(N2C(=O)Nc3ccccc3C2(O)C(=O)NCc2ccco2)cc1` (stereo unspecified) here?
**A.** The value was 0.0783%.

**Q.** For `COC(=O)c1ccc(C2NC(=O)NC(C)=C2C(=O)N(C)C)cc1` (stereo unspecified), which “activity change, negative = inhibition” value is on record?
**A.** Its value is 3.7%.

**Q.** Which “activity change, negative = inhibition” value does the source give for `CC(C)CN(C(=O)c1cccc(S(=O)(=O)N2CCCCC2)c1)C1CCS(=O)(=O)C1` (stereo unspecified) here?
**A.** The value was 1.29%.

**Q.** How did the “activity change, negative = inhibition” value turn out when `COC(=O)C1=C(C)N(C)C(C)=C(C(=O)OC)C1c1cccc(Br)c1` was run?
**A.** The value was -20.8%.

**Q.** With `CCN(CC(=O)NCc1cccs1)C(=O)/C=C/c1ccc(C)cc1` as the compound, how does the “activity change, negative = inhibition” value read?
**A.** Its value is -0.0187%.

**Q.** Which “activity change, negative = inhibition” value does the source give for `NS(=O)(=O)c1ccc(NC(=S)NNC(=O)c2cccs2)cc1` here?
**A.** Its value is 1.24%.

**Q.** How did the “activity change, negative = inhibition” value turn out when `CC(=O)N1c2ccc(S(=O)(=O)N(C)CC(=O)N(C)Cc3ccccc3)cc2CC1C` (stereo unspecified) was run?
**A.** Its value is -1.44%.

**Q.** With `COc1ccc(SCCN2CCN(CC(C)C)CCC2=O)cc1` as the compound, how does the “activity change, negative = inhibition” value read?
**A.** The value was -3.87%.

**Q.** Which “activity change, negative = inhibition” value does the source give for `COc1cc(OC)cc(C(=O)Nc2nnc(SCC(=O)NCC3CCCO3)s2)c1` (stereo unspecified) here?
**A.** The value was -1.35%.

**Q.** `COc1ccccc1CCNS(=O)(=O)c1cc2c3c(c1)C(C)C(=O)N3CCC2` (stereo unspecified) was tested. Which “activity change, negative = inhibition” value did it give?
**A.** The value was 4.58%.

**Q.** `CCOC(=O)C1CCN(C(=O)C2CCN(S(=O)(=O)CC)CC2)CC1` was tested. Which “activity change, negative = inhibition” value did it give?
**A.** Its value is 1.4%.

**Q.** Which “activity change, negative = inhibition” value does the source give for `C=CCN1C(=O)c2ccc(C(=O)N3CCC(C(=O)OCC)CC3)cc2C1=O` here?
**A.** Its value is -2.79%.

**Q.** With `O=C(O)CSCC(=O)Nc1ccc(C(F)(F)F)cc1` as the compound, how does the “activity change, negative = inhibition” value read?
**A.** The value was 1.25%.

**Q.** How did the “activity change, negative = inhibition” value turn out when `CN(c1ccc2nc3ccccc3c(=O)n2n1)C1CCCCC1` was run?
**A.** The value was 2.94%.

**Q.** Which “activity change, negative = inhibition” value does the source give for `O=S(=O)(c1ccccc1)N1CCC(c2ccccc2)CC1` here?
**A.** Its value is 0.311%.

**Q.** Which “activity change, negative = inhibition” value does the source give for `COCc1c(C(=O)N/N=C(\C)c2ccncc2)nnn1-c1nonc1N` here?
**A.** Its value is 2.13%.

**Q.** With `CCC(CC)C(=O)Nc1ccc(S(=O)(=O)Nc2nccs2)cc1` as the compound, how does the “activity change, negative = inhibition” value read?
**A.** The value was 3.8%.

**Q.** With `CCOC(=O)c1cc(S(=O)(=O)NCCc2ccc(OC)c(OC)c2)cn1C` as the compound, how does the “activity change, negative = inhibition” value read?
**A.** The value was 0.167%.

**Q.** Which “activity change, negative = inhibition” value does the source give for `Cc1ccc(S(=O)(=O)NC(=O)c2cccc(C)c2)cc1` here?
**A.** Its value is 2.72%.

**Q.** How did the “activity change, negative = inhibition” value turn out when `COc1ccc(Cl)cc1C=CC=NNC(=O)c1ccncc1` was run?
**A.** The value was 1.72%.

**Q.** `CCn1c(O)c2ccc(C(=O)N=NC(=O)c3cccnc3)cc2c1O` was tested. Which “activity change, negative = inhibition” value did it give?
**A.** Its value is -1.65%.

**Q.** `CC1CCCCC1NC(=O)CCS(=O)(=O)c1cccc2nonc12` (stereo unspecified) was tested. Which “activity change, negative = inhibition” value did it give?
**A.** The value was -1.19%.

**Q.** With `N=C1C(=O)OCC1c1ccccc1NC(=O)CN1CCCCC1` (stereo unspecified) as the compound, how does the “activity change, negative = inhibition” value read?
**A.** Its value is 6.54%.

**Q.** `CCOc1ncccc1C(=O)OCC(=O)Nc1cccc(S(=O)(=O)N2CCCCCC2)c1` was tested. Which “activity change, negative = inhibition” value did it give?
**A.** The value was -0.366%.

**Q.** For `Cc1ccc(N(C(=O)CNC(=O)c2ccco2)C(C(=O)NC2CCCC2)c2ccncc2)cc1` (stereo unspecified), which “activity change, negative = inhibition” value is on record?
**A.** Its value is -4.07%.

**Q.** With `Cc1ccc(C(=O)NCC(=O)NCc2cc(=O)n(C)c(=O)n2C)cc1` as the compound, how does the “activity change, negative = inhibition” value read?
**A.** The value was 0.0892%.

**Q.** With `S=c1[nH]nc(Nc2ccccc2)s1` as the compound, how does the “activity change, negative = inhibition” value read?
**A.** The value was -1.24%.

**Q.** `O=C1COc2c1ccc(O)c2O` was tested. Which “activity change, negative = inhibition” value did it give?
**A.** The value was 3.65%.

**Q.** With `Cc1cccc(C(=O)O)c1[N+](=O)[O-]` as the compound, how does the “activity change, negative = inhibition” value read?
**A.** The value was -0.0655%.

**Q.** For `O=C(NNS(=O)(=O)c1ccc(F)cc1)C1CCCCC1`, which “activity change, negative = inhibition” value is on record?
**A.** Its value is -0.201%.

**Q.** `O=S(=O)(c1ccc(F)cc1)N1CCN(C(=S)NCc2ccco2)CC1` was tested. Which “activity change, negative = inhibition” value did it give?
**A.** The value was 0.335%.

**Q.** `CC(=O)C1=C(C)NC2=C(C(=O)CC(C)(C)C2)C1C` (stereo unspecified) was tested. Which “activity change, negative = inhibition” value did it give?
**A.** Its value is 36.1%.
